Data: PubChem BioAssay (NCI)
The panel holds about 79,000 compounds, 15% with a hit somewhere; the sample as a whole holds those more often. The source made the active and inactive calls. No stated cut-off is given here; in the data, active means growth inhibition above about 70%; inactive means the rest.

Tests used:
[1] = NCI Yeast Anticancer Drug Screen. Data for the rad52 strain (AID 147);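 further: 0% = growth of vehicle-treated control cultures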; details: S. cerevisiae rad52 mutant growth inhibition, stronger effect = higher value
How it was run: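 Here a repair-compromised yeast strain receives each compound; its growth is then quantified and normalised to vehicle-only controls.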

[2] = NCI Yeast Anticancer Drug Screen. Data for the wt1 strain (AID 149);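 further: 0% = growth of vehicle-treated wt1 cultures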; details: S. cerevisiae wt1 strain (SPY 50644) growth inhibition, stronger effect = higher value
How it was run: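 wt1 strain grown with compound or vehicle; inhibition taken from the growth difference.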

[3] = NCI Yeast Anticancer Drug Screen. Data for the rad50EPP+ strain (AID 151);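 further: 0% = growth of vehicle-treated control cultures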; details: S. cerevisiae rad50 mutant strain, stronger effect = higher value
How it was run: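 Read-out is yeast growth inhibition relative to vehicle; cells used were the rad50EPP+ strain.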

[4] = NCI Yeast Anticancer Drug Screen. Data for the rad50 strain (AID 155);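 further: 0% = growth of vehicle-only cultures of the same strain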; details: S. cerevisiae rad50 strain growth inhibition, stronger effect = higher value
How it was run: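 DNA repair mutant yeast, compound exposure, growth read-out; inhibition is taken relative to vehicle.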

[5] = NCI Yeast Anticancer Drug Screen. Data for the mec2-1 strain (AID 157); details: S. cerevisiae mec2-1 strain, stronger effect = higher value
How it was run: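 Using mec2-1 yeast: add compound, measure growth, express inhibition versus vehicle-treated cultures.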

[6] = NCI Yeast Anticancer Drug Screen. Data for the rad14 strain (AID 159);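 further: 0% = growth of vehicle-treated control cultures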; details: S. cerevisiae rad14 strain growth inhibition, stronger effect = higher value
How it was run: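 DNA repair-defective yeast, compound-exposed; % growth inhibition derived by comparison with vehicle-treated controls.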

[7] = NCI Yeast Anticancer Drug Screen. Data for the sgs1 mgt1 strain (AID 161);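 further: 0% = growth of cultures given vehicle only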; details: S. cerevisiae sgs1 mgt1 strain, stronger effect = higher value
How it was run: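 This yeast growth screen uses a strain with defined DNA-repair lesions; compound-treated growth is compared with vehicle-treated growth.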

[8] = NCI Yeast Anticancer Drug Screen. Data for the CLN2oe strain (AID 163);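 further: 0% = growth of vehicle-only control cultures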; details: S. cerevisiae CLN2oe strain, stronger effect = higher value
How it was run: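 Whole-cell yeast growth assay. A strain engineered for altered cell-cycle control received compound, and inhibition relative to vehicle-treated cultures was recorded.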

[9] = NCI Yeast Anticancer Drug Screen. Data for the cln2 rad14 strain (AID 165);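 further: 0% = growth equal to vehicle treated cultures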; details: S. cerevisiae cln2 rad14 strain, stronger effect = higher value
How it was run: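 Yeast strain cln2 rad14, bearing defects in cell cycle control and DNA repair, serves as the test system; values reflect growth inhibition compared with vehicle.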

[10] = NCI Yeast Anticancer Drug Screen. Data for the bub3 strain (AID 167); details: S. cerevisiae bub3 mutant strain, stronger effect = higher value
How it was run: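 In this screen, a yeast mutant lacking normal mitotic checkpoint function is challenged with compound. Relative growth versus vehicle gives the inhibition value.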

[11] = NCI Yeast Anticancer Drug Screen. Data for the wt2 strain (AID 169);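 further: 0% = growth of vehicle-treated yeast cultures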; details: S. cerevisiae wt2 strain growth inhibition, stronger effect = higher value
How it was run: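 Treated yeast vs. vehicle-treated yeast: growth inhibition determined.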

[12] = NCI Yeast Anticancer Drug Screen. Data for the mlh1 strain (AID 171);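 further: 0% = growth of vehicle-treated control cultures of the same strain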; details: S. cerevisiae mlh1 strain growth inhibition, stronger effect = higher value
How it was run: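 A yeast strain with a defined genetic lesion serves as the test organism. Cultures receive compound or vehicle, and growth is measured.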

[13] = NCI Yeast Anticancer Drug Screen. Data for the sgs1 strain (AID 173);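 further: 0% = growth of vehicle-only control cultures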; details: S. cerevisiae sgs1 mutant, stronger effect = higher value
How it was run: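 A genetically defined yeast mutant is incubated with the test compound, and its growth is compared to that of the same strain given vehicle.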

[14] = NCI Yeast Anticancer Drug Screen. Data for the mlh1 rad18 strain (AID 175); details: S. cerevisiae mlh1 rad18 strain growth inhibition, stronger effect = higher value
How it was run: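 Steps: expose repair-defective yeast to compound; measure growth; express inhibition against vehicle-treated controls.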

[15] = NCI Yeast Anticancer Drug Screen. Data for the rad18 strain (AID 177); details: S. cerevisiae rad18 mutant growth inhibition, stronger effect = higher value
How it was run: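 Measured value is growth inhibition of a yeast strain bearing a DNA repair alteration, referenced to vehicle-treated cells.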

[16] = NCI Yeast Anticancer Drug Screen. Data for the mgt1 strain (AID 153); details: S. cerevisiae mgt1 mutant growth inhibition, stronger effect = higher value
How it was run: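 Measured: inhibition of mgt1 yeast growth by compound, normalized to vehicle-treated cultures.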

[17] = at 5.0 µM (retest, dose inferred, filed as 0.5)
[18] = at 50.0 µM (retest, dose inferred, filed as 5.0)

Measured: growth inhibition

CN(N=O)C(=O)N[C@@H](C=O)[C@@H](O)[C@H](O)[C@H](O)CO
inactive: [1]; at 1.2 µM 0% | [1]; at 3.7 µM 1% | [1]; at 11.0 µM 5% | [1]; at 33.0 µM 2% | [1]; at 100.0 µM 3% | [2]; at 1.2 µM 0% | [2]; at 3.7 µM -1% | [2]; at 11.0 µM 0% | [2]; at 33.0 µM -1% | [2]; at 100.0 µM 20% | [3]; at 1.2 µM 0% | [3]; at 3.7 µM 0% | [3]; at 11.0 µM 0% | [3]; at 33.0 µM -7% | [3]; at 100.0 µM 3% | [4]; at 1.2 µM -1% | [4]; at 3.7 µM -1% | [4]; at 11.0 µM 4% | [4]; at 33.0 µM -1% | [4]; at 50.0 µM 3.9% | [4]; at 100.0 µM -2% | [5]; at 1.2 µM -3% | [5]; at 3.7 µM -7% | [5]; at 11.0 µM -6% | [5]; at 33.0 µM 2% | [5]; at 50.0 µM -7.8% | [5]; at 100.0 µM -7% | [6]; at 1.2 µM -1% | [6]; at 3.7 µM -3% | [6]; at 11.0 µM -2% | [6]; at 33.0 µM -2% | [6]; at 100.0 µM -4% | [7]; at 50.0 µM 17.6% | [8]; at 1.2 µM -10% | [8]; at 3.7 µM -3% | [8]; at 11.0 µM -6% | [8]; at 33.0 µM -9% | [8]; at 100.0 µM -6% | [9]; at 50.0 µM -1.1% | [10]; at 1.2 µM 1% | [10]; at 3.7 µM 0% | [10]; at 11.0 µM 0% | [10]; at 33.0 µM -4% | [10]; at 50.0 µM 7.3% | [10]; at 100.0 µM -1% | [11]; at 1.2 µM -3% | [11]; at 3.7 µM 0% | [11]; at 11.0 µM -2% | [11]; at 33.0 µM -1% | [11]; at 100.0 µM -1% | [12]; at 1.2 µM -1% | [12]; at 3.7 µM -1% | [12]; at 11.0 µM 1% | [12]; at 33.0 µM 0% | [12]; at 100.0 µM 0% | [13]; at 1.2 µM 0% | [13]; at 3.7 µM 0% | [13]; at 11.0 µM 2% | [13]; at 33.0 µM 2% | [13]; at 100.0 µM 1% | [14]; at 50.0 µM 4.1% | [15]; at 1.2 µM 0% | [15]; at 3.7 µM 0% | [15]; at 11.0 µM 0% | [15]; at 33.0 µM 2% | [15]; at 100.0 µM 19%

Cc1cc(N=C2C=CC(=[N+](C)C)C=C2)c(N)cc1N
inactive: [1]; at 1.2 µM -7% | [1]; at 3.7 µM -9% | [1]; at 11.0 µM 15% | [1]; at 33.0 µM 45% | [3]; at 1.2 µM -8% | [3]; at 3.7 µM -6% | [3]; at 11.0 µM -5% | [3]; at 33.0 µM 9% | [3]; at 100.0 µM 47% | [16]; at 1.2 µM 4% | [16]; at 3.7 µM 15% | [16]; at 11.0 µM 28% | [16]; at 33.0 µM 52% | [4]; at 1.2 µM -2% | [4]; at 3.7 µM 1% | [4]; [17] 54% | [4]; at 11.0 µM 15% | [4]; at 33.0 µM 52% | [4]; [18] 61% | [4]; at 50.0 µM 46.4% | [5]; at 1.2 µM -16% | [5]; at 3.7 µM -13% | [5]; [17] 50% | [5]; at 11.0 µM -3% | [5]; at 33.0 µM 23% | [5]; at 50.0 µM 45.3% | [5]; at 100.0 µM 59% | [6]; at 1.2 µM -20% | [6]; at 3.7 µM -19% | [6]; at 11.0 µM 8% | [6]; at 33.0 µM 46% | [7]; [17] -18% | [7]; [18] 65% | [7]; at 50.0 µM 63.8% | [8]; at 1.2 µM 35% | [8]; at 3.7 µM 35% | [8]; at 11.0 µM 32% | [8]; at 33.0 µM 28% | [8]; at 100.0 µM 67% | [9]; [17] 59% | [9]; [18] 57% | [9]; at 50.0 µM 39.7% | [10]; at 1.2 µM 4% | [10]; at 3.7 µM 7% | [10]; [17] 31% | [10]; at 11.0 µM 34% | [10]; at 33.0 µM 54% | [10]; [18] 21% | [10]; at 50.0 µM 62.6% | [11]; at 1.2 µM -9% | [11]; at 3.7 µM 22% | [11]; at 11.0 µM -15% | [11]; at 33.0 µM 22% | [11]; at 100.0 µM 62% | [12]; at 1.2 µM 1% | [12]; at 3.7 µM 2% | [12]; at 11.0 µM -2% | [12]; at 33.0 µM 31% | [12]; at 100.0 µM 61% | [13]; at 1.2 µM -27% | [13]; at 3.7 µM -25% | [13]; at 11.0 µM 1% | [13]; at 33.0 µM 33% | [13]; at 100.0 µM 61% | [14]; [17] 28% | [14]; [18] 56% | [14]; at 50.0 µM 53.5% | [15]; at 1.2 µM -2% | [15]; at 3.7 µM -4% | [15]; at 11.0 µM 7% | [15]; at 33.0 µM 21% | [15]; at 100.0 µM 61%
active: [1]; at 100.0 µM 72% | [16]; at 100.0 µM 75% | [4]; at 100.0 µM 71% | [5]; [18] 70% | [6]; at 100.0 µM 70% | [10]; at 100.0 µM 75%

c1ccc2c(c1)Cn1c-2nc2ccccc21
active: [1]; at 33.0 µM 78% | [1]; at 100.0 µM 97% | [2]; at 100.0 µM 94% | [16]; at 33.0 µM 74% | [16]; at 100.0 µM 98% | [4]; at 33.0 µM 75% | [4]; [18] 74% | [4]; at 50.0 µM 84.3% | [4]; at 100.0 µM 96% | [5]; [17] 73% | [5]; [18] 85%
inactive: [1]; at 1.2 µM 1% | [1]; at 3.7 µM 1% | [1]; at 11.0 µM 8% | [2]; at 1.2 µM -27% | [2]; at 3.7 µM -21% | [2]; at 11.0 µM -28% | [2]; at 33.0 µM 5% | [16]; at 1.2 µM 15% | [16]; at 3.7 µM 3% | [16]; at 11.0 µM 30% | [4]; at 1.2 µM -9% | [4]; at 3.7 µM 1% | [4]; [17] 49% | [4]; at 11.0 µM 24% | [5]; at 1.2 µM 9% | [5]; at 3.7 µM 7% | [5]; at 11.0 µM 13% | [5]; at 33.0 µM 53% | [5]; at 50.0 µM 69.5%
